Inconclusive results are not listed. A number with no mark means an inactive call. Active and inactive are the calls of the source. Unless noted, calls follow the shape of the dose curve; as a rule, active = well fitted curve in the direction sought with a large enough effect in the repeat runs; inconclusive = weak or mixed curves; inactive = no such curve, though single readings can be large; an effect the other way counts as inactive or inconclusive.

Assay [1] has as its target Retinoic acid receptor RXR-alpha (Homo sapiens) (UniProt P19793). Kind of assay: qHTS assay to identify small molecule agonists of the RXR signaling pathway (AID 1159527; calls by dose curve; also: nearly all actives have a fitted effect of over 35% in size). In a few lines:
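GeneBLAzer RXR-alpha-UAS-bla HEK 293T cells in medium with 2% charcoal-stripped FBS, pre-incubated 5 hr at 37 C, then exposed to compounds 16 hr. Beta-lactamase reporter read by FRET substrate, 2 hr room temperature, 460/530 nm emission.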
On the technique in general: In qHTS, concentration-response curves come from the screen itself.

Assay [2] can be described thus: qHTS assay to identify small molecule agonists of the RXR signaling pathway - cell viability counter screen (AID 1159529). Also: series mostly up to about 77 µM; nearly all actives have a fitted effect of over 50% in size. In a few lines:
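RXR-alpha-UAS-bla HEK 293T cells in medium with 2% charcoal-stripped FBS were preincubated 5 hr, then exposed to compounds for 16 hr at 37 C. Viability was read as CellTiter-Glo luminescence after 30 min at room temperature.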

Assay [3] can be described thus: qHTS assay to identify small molecule antagonists of the retinoid acid receptor (RAR) signaling pathway - cell viability counter screen (AID 1159551). Also: nearly all actives have a fitted effect of over 35% in size. In a few lines: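 Retinol-stimulated (1 uM final) C3RL4 cells, compound 6 h, 37 C; readout CellTiter-Glo luminescence (ATP) after 30 min RT incubation.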
Assay [4] can be described thus: qHTS assay to identify small molecule antagonists of the estrogen related receptor (ERR) signaling pathway from Tox21 library - cell viability counter screen (AID 1224834). Also: nearly all actives have a fitted effect of over 30% in size. In a few lines:
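After 17.5 h of compound exposure at 37 C, ERR cells are incubated with CellTiter-Fluor for 30 min and fluorescence intensity serves as the viability measure.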

The target of assay [5] is Luciferin 4-monooxygenase (Photinus pyralis) (UniProt P08659). Put plainly: qHTS assay to identify small molecule inhibitors of firefly luciferase (AID 1224835). Also: nearly all actives have a fitted effect of over 25% in size. Also: potency is read from the fitted curve at half-maximal effect. As to activity change, negative = inhibition: series mostly up to about 120 µM. In a few lines: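 Quantitative HTS format; KM concentrations of both substrates. Purified P. pyralis FLuc activity quantified from luminescence images.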
Chain of Luciferin 4-monooxygenase (Photinus pyralis) (P08659 whole entry, looked up): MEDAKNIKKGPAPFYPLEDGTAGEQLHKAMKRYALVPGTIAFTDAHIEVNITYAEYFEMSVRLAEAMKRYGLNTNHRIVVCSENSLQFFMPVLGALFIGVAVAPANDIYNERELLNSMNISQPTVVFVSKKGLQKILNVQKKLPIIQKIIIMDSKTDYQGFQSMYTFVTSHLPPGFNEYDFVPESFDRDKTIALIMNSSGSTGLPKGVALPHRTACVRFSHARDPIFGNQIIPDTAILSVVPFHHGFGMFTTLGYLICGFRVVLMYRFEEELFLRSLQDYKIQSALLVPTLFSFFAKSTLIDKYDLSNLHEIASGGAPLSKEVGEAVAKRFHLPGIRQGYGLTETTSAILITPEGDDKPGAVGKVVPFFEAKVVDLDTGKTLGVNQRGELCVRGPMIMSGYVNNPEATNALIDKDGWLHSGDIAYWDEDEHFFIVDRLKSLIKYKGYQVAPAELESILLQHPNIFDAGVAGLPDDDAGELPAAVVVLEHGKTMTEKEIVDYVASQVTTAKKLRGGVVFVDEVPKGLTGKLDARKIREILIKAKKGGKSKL
The nature of assay [6]: qHTS assay to identify small molecule agonists of the constitutive androstane receptor (CAR) signaling pathway - cell viability counter screen (AID 1224836). Also: series mostly up to about 92 µM; nearly all actives have a fitted effect of over 45% in size. In a few lines: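 HepG2 cells stably carrying hCAR and a CYP2B6-2.2kb reporter were plated 4 h, then given compounds at 15 concentrations plus PK11195 (final 0.75 uM). After 23 h at 37 C, viability was read by CellTiter-Fluor fluorescence.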

The nature of assay [7]: qHTS assay to identify small molecule antagonists of the constitutive androstane receptor (CAR) signaling pathway - cell viability counter screen (AID 1224837). Also: series mostly up to about 92 µM; nearly all actives have a fitted effect of over 45% in size. In outline:
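Counter screen run in HepG2-CYP2B6-hCAR cells: 4 hr settle, compound titration (15 concentrations) with 50 nM CITCO, 23 hr at 37 C/5% CO2, CellTiter-Fluor fluorescence.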

Assay [8] has as its target Nuclear receptor subfamily 1 group I member 3 (Homo sapiens) (UniProt Q14994). Kind of assay: qHTS assay to identify small molecule antagonists of the constitutive androstane receptor (CAR) signaling pathway (AID 1224838). Also: nearly all actives have a fitted effect of over 40% in size. In outline:
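Cell line: HepG2 double-stable for hCAR and CYP2B6-2.2kb reporter. Agonist: CITCO, 50 nM final. Compounds: 15 concentrations, 24 h, 37 C. Detection: ONE-Glo luminescence.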

The target is the same in assay [9]. Kind of assay: qHTS assay to identify small molecule agonists of the constitutive androstane receptor (CAR) signaling pathway (AID 1224839). Also: nearly all actives have a fitted effect of over 15% in size. Also: potency is read from the fitted curve at half-maximal effect. As to activation: series mostly up to about 92 µM. In a few lines:
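HepG2 cells stably expressing hCAR and a CYP2B6-2.2kb luciferase reporter were treated with compounds at 15 concentrations plus 0.75 uM PK11195 (final) for 24 h at 37 C; luminescence was read after ONE-Glo addition.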

The nature of assay [10]: qHTS assay to identify small molecule antagonists of the estrogen related receptor signaling pathway with the pleiotropic PPARgamma coactivator (PGC) from Tox21 10K library - cell viability counter screen (AID 1224840; active = well fitted cell-killing curve with a large enough effect in the repeat runs, not every such curve was filed as active; also: nearly all actives have a fitted effect of over 40% in size). In outline:
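Following seeding of 2,000 PGC/ERR cells/well and 6 hours' incubation, test compounds were delivered in DMSO. The plates then sat 17.5 hours at 37 C before a fluorogenic live-cell protease reagent (CellTiter-Fluor) was read after 30 min.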

Assay [11] in a line: qHTS assay to identify small molecule antagonists of the estrogen related receptor signaling pathway with the pleiotropic PPARgamma coactivator (PGC) from Tox21 10K library (AID 1224841; call rule not given here; also: series mostly up to about 92 µM; actives are mostly falling curves and most rising ones were filed inactive; nearly all actives have a fitted effect of over 50% in size). In outline:
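qHTS antagonist format: PGC/ERR cells, 2k/well, compound in DMSO by pin transfer after 6 h attachment, 18 h treatment at 37 C, One-Glo luminescence read at 30 min.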

Assay [12] can be described thus: qHTS assay to identify small molecule agonists of the estrogen related receptor signaling pathway with the pleiotropic PPARgamma coactivator (PGC) from Tox21 10K library (AID 1224842). Also: nearly all actives have a fitted effect of over 15% in size. In outline: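 PGC/ERR reporter cells (NTP line) were seeded 2,000 per well, rested 6 h at 37 C/5% CO2, then pin-dosed with compounds in DMSO for 18 h at 37 C; luciferase read by One-Glo luminescence after 30 min at room temperature.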
% is scaled to controls: 0 for no effect and ±100 for the full control effect.

Chain of Nuclear receptor subfamily 1 group I member 3 (Homo sapiens) (Q14994 whole entry, looked up): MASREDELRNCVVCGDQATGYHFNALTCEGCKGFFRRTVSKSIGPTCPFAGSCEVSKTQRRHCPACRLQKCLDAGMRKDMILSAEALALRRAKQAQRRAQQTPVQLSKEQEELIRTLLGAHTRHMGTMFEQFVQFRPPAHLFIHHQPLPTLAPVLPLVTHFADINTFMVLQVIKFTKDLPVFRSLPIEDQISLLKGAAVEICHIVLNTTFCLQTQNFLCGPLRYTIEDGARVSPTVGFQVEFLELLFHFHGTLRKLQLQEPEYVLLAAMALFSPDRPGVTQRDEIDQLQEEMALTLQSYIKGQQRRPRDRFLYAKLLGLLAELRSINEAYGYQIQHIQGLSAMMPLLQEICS
Chain of Retinoic acid receptor RXR-alpha (Homo sapiens) (P19793 whole entry, looked up): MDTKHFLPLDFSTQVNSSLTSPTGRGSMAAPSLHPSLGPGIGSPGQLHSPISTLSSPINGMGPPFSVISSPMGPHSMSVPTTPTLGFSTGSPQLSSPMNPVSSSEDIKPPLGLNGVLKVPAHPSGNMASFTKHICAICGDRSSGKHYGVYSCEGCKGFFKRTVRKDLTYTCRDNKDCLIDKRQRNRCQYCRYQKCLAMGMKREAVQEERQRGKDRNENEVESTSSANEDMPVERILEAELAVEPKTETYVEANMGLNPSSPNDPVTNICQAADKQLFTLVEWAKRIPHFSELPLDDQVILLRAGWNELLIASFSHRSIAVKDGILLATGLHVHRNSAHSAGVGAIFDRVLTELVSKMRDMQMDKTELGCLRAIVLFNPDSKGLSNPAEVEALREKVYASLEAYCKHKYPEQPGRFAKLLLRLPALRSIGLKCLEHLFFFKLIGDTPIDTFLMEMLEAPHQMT

For the compound `C=C[Si](OC)(OC)OC`, the Potency entry in [1], in assay [2], in assay [4], in assay [5], in assay [8] and in [9] was “inactive” in each case. The call in assay [3], in assay [6], in assay [7] and in [10] was inactive.
On to `N#CCN(CC#N)CCN(CC#N)CC#N`, for which the Potency result in assay [1], in assay [2], in [4], in [5], in assay [8] and in [9] was “inactive” in each case. Besides, the compound was classed as inactive in [3], in [6], in assay [7] and in [10].
Consider `COC(C(=O)O)c1ccccc1` (centres undefined), for which the Potency entry in assay [1], in assay [2], in assay [4], in [5], in assay [8] and in assay [9] was “inactive” each time. For the same compound, the outcome in assay [3], in assay [6], in [7] and in assay [10] was inactive.
As for `COCc1ccc(COC)cc1`, the Potency result in assay [1], in [2], in assay [4], in assay [5], in assay [8] and in assay [9] was “inactive” in each case. Also, the compound was called inactive in assay [3], in assay [6], in [7] and in assay [10].
Regarding `C=CCOCC(O)CS(=O)(=O)O` (centres undefined), the Potency entry in assay [1], in assay [2], in assay [4], in [5], in assay [8] and in [9] was “inactive” each time. Further, the compound was called inactive in assay [3], in assay [6], in [7] and in [10].
For the compound `CC(C=O)Cc1ccc(C(C)C)cc1` (centres undefined), the Potency entry in assay [1], in assay [2], in [4], in assay [5], in [8] and in [9] was “inactive” throughout. The compound was called inactive in assay [3], in assay [6], in assay [7] and in assay [10].
Take `CC1=CC(C)C(C=O)C(C)C1` (centres undefined): the Potency result in [1], in [2], in assay [4], in assay [5], in assay [8] and in [9] was “inactive” each time. Besides, the outcome in [3], in [6], in assay [7] and in assay [10] was inactive.
With `CSc1nc(NC2CC2)nc(NC(C)(C)C)n1`, the Potency result in assay [1], in assay [2], in assay [4], in assay [5] and in [8] was “inactive” in each case. In addition, the result in [3], in [6] and in [7] was inactive. Moreover, the Potency in assay [9] was 17.2 µM (active).
With `CCCC(=O)O[C@]1(C(=O)CCl)[C@@H](C)C[C@H]2[C@@H]3CCC4=CC(=O)C=C[C@]4(C)[C@@]3(F)C(=O)C[C@@]21C`, the Potency result in assay [1], in assay [2], in assay [4], in assay [5], in assay [8] and in assay [9] was “inactive” each time. Besides, the outcome in assay [3], in assay [6], in assay [7] and in assay [10] was inactive.
For the compound `O=c1[nH]c(=O)n([C@H]2O[C@H](CO)[C@@H](O)[C@@H]2O)cc1/C=C\Br`, the Potency entry in [1], in assay [2], in assay [4], in [5], in [8] and in [9] was “inactive” in each case. Further, the outcome in [3], in assay [6], in assay [7] and in assay [10] was inactive.
Regarding `CC(C)CCCCCCN`, the Potency entry in assay [1], in [2], in assay [4], in assay [5], in [8] and in [9] was “inactive” throughout. Besides, the compound was called inactive in assay [3], in assay [6], in assay [7] and in assay [10].
With `CC1=CCC2C(C1)C2(C)C` (centres undefined), the Potency result in assay [1], in [2], in assay [4], in assay [5], in assay [8] and in [9] was “inactive” each time. Moreover, the outcome in assay [3], in assay [6], in [7] and in [10] was inactive.
`CC(C)CCOC(=O)CC(C)C`: the Potency entry in assay [1], in assay [2], in [4], in assay [5], in assay [8] and in [9] was “inactive” in each case. Moreover, the result in [3], in assay [6], in assay [7] and in [10] was inactive.
With `NS(=O)(=O)c1cc2c(cc1Cl)NC(CSCc1ccccc1)=NS2(=O)=O`, the Potency entry in assay [1], in assay [2], in assay [4], in [5], in [8] and in [9] was “inactive” each time. Further, the compound was called inactive in assay [3], in assay [6], in assay [7] and in [10].
Take `Cc1ncc(CSSCc2cnc(C)c(O)c2CO)c(CO)c1O`: the Potency result in assay [1], in assay [2], in assay [4], in assay [5] and in [11] was “inactive” throughout. The compound was classed as inactive in [3], in assay [6], in [7] and in [10].
Turning to `O=Cc1ccccc1[N+](=O)[O-]`, the Potency entry in assay [1], in assay [2], in [4], in assay [5], in assay [8] and in assay [11] was “inactive” in each case. The Potency result in assay [12] is “inactive”. For the same compound, the compound was called inactive in assay [3], in assay [6], in [7] and in assay [10].
For `Fc1ccccc1-c1ccccc1`, the Potency result in [1], in assay [2], in assay [4], in assay [5], in assay [8] and in [9] was “inactive” in each case. Also, the outcome in assay [3], in assay [6], in assay [7] and in [10] was inactive.
Regarding `Cc1nccn1CC1CCc2c(c3ccccc3n2C)C1=O` (centres undefined), the Potency entry in assay [1], in [2], in assay [4], in assay [5], in assay [8] and in [9] was “inactive” each time. The compound was classed as inactive in [3], in assay [6], in assay [7] and in [10].
With `C=CCOc1nc(OCC=C)nc(OCC=C)n1`, the Potency entry in assay [1], in assay [2], in [4] and in assay [5] was “inactive” throughout. Further, the compound was called inactive in assay [3], in assay [6], in assay [7] and in assay [10].
Take `C=C(C)C(=O)OCCCCCCCCCCCCCCCCCC`: the activation in [1] is 6.68% [at 15.8 µM]. The activity change, negative = cytotoxicity in assay [2] was 15.1% [at 15.8 µM]; in assay [3] it was -0.339% [at 19 µM]; in assay [7], 4.26% [at 19 µM]. Further, the viability change, negative = cytotoxic in assay [4] was -0.607% [at 19 µM]; in [6], 1.14% [at 19 µM]; in assay [10], 1.61% [at 19 µM]. Further, the activity change, negative = inhibition in assay [5] is -0.803% [at 23.6 µM].
Turning to `[O-][N+](=Nc1ccccc1)c1ccccc1`, the Potency result in assay [1], in assay [2], in assay [4] and in [8] was “inactive” throughout. The result in assay [3], in assay [6], in assay [7] and in assay [10] was inactive. In addition, the Potency is 11.3 µM (active) in assay [5] and 30.6 µM (active) in [9].
With `OC/C=C/c1ccccc1`, the Potency entry in [1], in [2], in assay [4] and in assay [5] was “inactive” throughout. For the same compound, the outcome in assay [3], in assay [6], in assay [7] and in [10] was inactive.
Take `COc1cc(C(=O)N2CCOCC2)cc(OC)c1OC`: the Potency entry in assay [1], in [2], in [4] and in assay [5] was “inactive” each time. Besides, the outcome in assay [3], in assay [6], in [7] and in assay [10] was inactive.
Consider `CCCCCCCCCCCCCCCCCC(=O)OCCCCCCCCCCCCCC(C)C`, for which the Potency entry in [1], in assay [2], in assay [4] and in [5] was “inactive” each time. The compound was classed as inactive in assay [3], in assay [6], in [7] and in assay [10].

Source of the values: PubChem BioAssay (Tox21).
